Screening results (PubChem)
12-LOX inh – Primary qHTS assay for inhibitors of human arachidonate 12S-lipoxygenase (ALOX12): Round 2. Polyunsaturated fatty acid lipoxygenase ALOX12 (Homo sapiens), P18054. purified 12hLO, xylenol orange hydroperoxide absorbance. 580,000 tested, 1.1% active. Potency, µM (titrated, usually from 108 µM), for the others: top-dose activity change, negative = inhibition, hits mostly inhibitors; also: % is scaled to controls: 0 for no effect and ±100 for the full control effect
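Hydroperoxide product was detected by ferrous iron/xylenol orange as the 573 to 405 nm absorbance ratio. Arachidonic acid at 40 uM (final) was turned over for 30 min at room temperature by 150 nM human 12hLO, pH 7.0 Hepes buffer, after 15 min compound preincubation.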
rTrxR1 inhibitor – qHTS Assay for Inhibitors of Mammalian Selenoprotein Thioredoxin Reductase 1 (TrxR1): qHTS. Thioredoxin reductase 1, cytoplasmic (Rattus norvegicus), O89049. 390,000 tested, 1% active. recombinant rTrxR1, NADPH fluorescence consumption, selenite substrate. Potency, µM (series often up to 114 µM), for the others: at the highest dose activity change, negative = inhibition, hits mostly inhibitors; also: % is scaled to controls: 0 for no effect and ±100 for the full control effect; nearly all actives have a fitted effect of over 65% in size
Target sequence (O89049 whole entry, looked up): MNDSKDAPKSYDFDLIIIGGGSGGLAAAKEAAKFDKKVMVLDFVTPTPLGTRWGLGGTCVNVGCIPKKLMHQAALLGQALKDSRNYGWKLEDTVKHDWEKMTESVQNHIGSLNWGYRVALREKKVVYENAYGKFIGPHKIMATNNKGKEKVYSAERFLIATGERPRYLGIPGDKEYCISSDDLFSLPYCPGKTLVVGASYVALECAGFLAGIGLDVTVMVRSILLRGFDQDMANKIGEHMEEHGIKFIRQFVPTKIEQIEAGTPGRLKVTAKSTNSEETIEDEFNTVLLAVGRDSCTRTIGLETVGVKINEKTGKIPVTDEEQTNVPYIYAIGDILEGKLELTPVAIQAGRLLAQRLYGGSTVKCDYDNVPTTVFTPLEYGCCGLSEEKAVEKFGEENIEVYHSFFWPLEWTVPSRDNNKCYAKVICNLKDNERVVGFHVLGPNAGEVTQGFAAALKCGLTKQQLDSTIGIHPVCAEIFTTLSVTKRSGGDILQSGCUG
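Rat TrxR1 (90 nM in the dispensed reagent) was pre-reduced with 400 uM NADPH for 5 min at room temperature, then incubated with compound for 15 min. After 400 uM selenite was added, NADPH fluorescence (Ex 340/Em 450 nm) was followed for 8 min.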
mIDH1 inhibitor – qHTS for Inhibitors of mutant isocitrate dehydrogenase 1 (IDH1): qHTS; IDH1-R132H enzyme, NADPH consumption, diaphorase/resazurin fluorescence; Potency, µM (highest dose often 76.6 µM), for the others: at the top dose activity change, negative = inhibition, usual class: inhibitors; 390,000 tested, 0.093% active; AID 602179, 2012; also: % is scaled to controls: 0 for no effect and ±100 for the full control effect; nearly all actives have a fitted effect of over 65% in size
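IDH1-R132H (0.5 ug/mL dispensed) in pH 7.5 Tris buffer was preincubated 30 min with compound, then given a substrate mix of 0.016 mM NADPH and 2 mM alpha-KG for 80 min at room temperature; remaining NADPH was read by diaphorase/resazurin fluorescence.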
Apoferritin bind – qHTS Assay for Identification of Novel General Anesthetics; Potency, µM (doses to about 77.5 µM), without a hit: top-dose activity change, negative = displacement, usual class: inhibitors; 350,000 tested, 0.074% active; apoferritin/1-aminoanthracene competitive binding, fluorescence; AID 485281, 2010; also: % is scaled to controls: 0 for no effect and ±100 for the full control effect; nearly all actives have a fitted effect of over 20% in size
Target sequence (P02791 2-175 limits assumed): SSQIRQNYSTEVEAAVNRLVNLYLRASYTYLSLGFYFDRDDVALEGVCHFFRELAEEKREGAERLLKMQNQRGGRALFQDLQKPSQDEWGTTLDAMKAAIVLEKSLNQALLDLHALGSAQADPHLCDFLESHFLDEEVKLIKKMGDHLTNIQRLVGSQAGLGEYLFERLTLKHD
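10 uM apoferritin + 50% sat. 1-AMA, PBS; cpd 10 min RT; Ex380/Em535 endpoint; normalized to free probe vs complex; 4-param Hill fit; propofol titration as pos. ctrl.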
TrxR1 substrate – qHTS Assay for Substrates of Mammalian Selenoprotein Thioredoxin Reductase 1 (TrxR1): qHTS; purified TrxR1 substrate turnover, NADPH consumption readout; Potency, µM (highest dose often 114 µM), without a hit: at the highest dose activity change, negative = substrate turnover; 390,000 tested, 0.01% active; AID 588456, 2011; also: % is scaled to controls: 0 for no effect and ±100 for the full control effect; nearly all actives have a fitted effect of over 50% in size
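Rat TrxR1, dispensed at 90 nM, was prereduced with 400 uM NADPH (final) for 5 min at ~22 deg C, then incubated with compound 15 min before 400 uM selenite. A first-read NADPH fluorescence drop versus no-compound background flagged substrates.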
Glioma ERSR ind – qHTS for Inducers of the Endoplasmic Reticulum Stress Response (ERSR) in Human Glioma: qHTS; Potency, µM, for inactives: at the highest dose activation, hits mostly activators; 420,000 tested, 0.02% active; U87-MG GRP78 promoter luciferase reporter, 16 h; also: series mostly up to about 76 µM; % of control where 0% means no effect; nearly all actives have a fitted effect of over 35% in size
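ERSR induction read as luciferase luminescence (Bright-Glo, 10 min at room temperature) in stably transfected human U87-MG glioma cells exposed to compounds for 16 h, using GRP78 as sensor.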
Active calls of the source: *; i = inactive; u = inconclusive; x = no result given; ! = repeats disagree; [ ] = remark or other dose. Sampled rows, rich in hits. Any-hit rate of the full collection: about 1.7%. Calls follow the shape of the dose curve; as a rule, active = well fitted curve in the direction sought with a large enough effect; inconclusive = small, poorly fitted or top-dose-only effect, or another doubt; inactive = no such curve, though single readings can be large; an effect the other way counts as inactive or inconclusive. Potency is read from the fitted curve at half-maximal effect.

SMILES	12-LOX inh	rTrxR1 inhibitor	mIDH1 inhibitor	Apoferritin bind	TrxR1 substrate	Glioma ERSR ind
COc1cc(/C=C\c2ccc(OC)cc2OC)cc(OC)c1	0.0%	x	x	x	x	1.9%
O=C(Nc1ccccc1SC(=O)c1ccccc1)c1ccccc1	5.62µM*	x	-2.7%	x	x	5.8%
Cc1cccc(C(=O)NC(=S)Nc2ccccc2C(F)(F)F)c1	15.8µM*	u	3.8%	u	-12.8%	-1.3%
CC(Cc1ccncc1)Nc1nccc(-c2cnn(-c3ccccc3F)c2)n1 (centres undefined)	91.6%	x	x	x	x	x
Cc1cccc(N2C(=O)CC(Sc3nnc(C)s3)C2=O)c1 (centres undefined)	-4.9%	20µM*	9.4%	8.0%	0.2%	-17.1%
CN1CC=C2C(C#N)=C(N)C(C#N)(C#N)C(CCc3ccccc3)C2C1 (centres undefined)	x	u	41.4µM*	29.2%	100.8%	-2.7%
O=C(COC(=O)c1ccc(O)cc1O)c1ccc(Cl)cc1	44.7µM*	14.4%	6.1%	x	1.7%[57.1 µM]	2.0%
Cc1csc2nc(COC(=O)c3cccc(NC(=O)COc4ccccc4Cl)c3)cc(=O)n12	-10.4%	20.4%[57.1 µM]	4.5%	-8.7%	11.2%[57.1 µM]	-0.4%
Cc1nc(SCCO)c([N+](=O)[O-])[nH]1	25.1µM*	5.5%[57.1 µM]	5.8%	-9.7%	5.2%[57.1 µM]	-2.7%
O=C(/C=C/c1ccco1)N(Cc1ccccc1)C1CCS(=O)(=O)C1 (centres undefined)	u	-75.8%	2.7%	-1.2%	5.8%[11.4 µM]	-4.7%
O=C(N[C@H]1CC[C@@]23CCCN2C(=O)CCC[C@H]3[C@H]1Cc1ccccc1)C1CCOC1 (some centres undefined)	-6.3%	x	x	x	x	x
O=C(CN(Cc1ccccc1)C(=O)CCl)c1cccc(Br)c1	-22.1%	14.1µM*	2.4%	x	-5.2%	-12.9%
CC(C)CC(=O)N1CCCCCC1c1nnc(-c2ccccc2)o1 (centres undefined)	40.6%	x	x	x	x	x
Cc1ccc(C(=O)O)cc1NC(=S)NC(=O)c1ccc(-c2ccc(Cl)cc2)o1	2µM*	u	-16.0%	1.9%	1.7%	-0.5%
CCCN(CC(=O)Nc1ccccc1C)C(=O)COC(=O)CSc1ccc([N+](=O)[O-])cc1	u	-6.9%	2.5%	x	-2.3%	-6.1%
Cc1ccc(NC(=O)c2cc3n(n2)CC(c2ccc4c(c2)OCO4)OC3)cc1F (centres undefined)	23.6%	x	x	x	x	x
CCOc1ccc(-c2nnc(SCC(=O)NCc3ccccc3)o2)cc1	-15.6%	-1.0%	7.6%	u	-9.2%	-1.8%
O=C(O)CCCCCNC(=O)Cn1ccc2ccc(Cl)cc21	1.4%	x	x	x	x	x
O=C1COCC2(CN1Cc1ccccc1)CN(c1ccccc1)C2	-8.0%[176 µM]	x	x	x	x	x
COc1ccc(NC(=S)Nc2ccc3nccnc3c2)cc1	-12.3%	15.8µM*	1.9%	190.9%	-15.4%	0.7%
O=C(O)c1cccc(NC(=S)NC(=O)c2ccc(-c3ccc(Cl)cc3)o2)c1	12.6µM*	u	11.1%	-5.6%	-5.2%	2.3%
CC1=C(C(=O)N(C)C)CC(CC(=O)NCc2cccs2)C(=O)N1CCCN1CCCC1=O (centres undefined)	11.0%	x	1.4%	x	x	-2.0%
CC1(C)COC(c2ccc(F)c([N+](=O)[O-])c2)=N1	-17.7%	17.8µM*	-8.9%	-6.0%	-9.0%	-7.9%
NC(N)=NCc1ccc(CN2CCCC2)cc1	44.7µM*	x	x	x	x	x
Cc1coc2c1C(=O)C(=O)c1c-2ccc2c1CCCC2(C)C	24.3µM*!	u	9.8%	u	-4.6%[57.1 µM]	-0.3%
SMILES	12-LOX inh	rTrxR1 inhibitor	mIDH1 inhibitor	Apoferritin bind	TrxR1 substrate	Glioma ERSR ind
S=C(NC(=NCc1ccccc1)c1ccccc1)Nc1ccccc1	14.1µM*	x	x	x	x	x
C/C(=N/Nc1ccc(F)cc1F)c1ccccc1Br	50.1µM*	x	x	x	x	x
COc1ccc(C)cc1N(C)C(=O)c1sc2nc3n(c(=O)c2c1C)CCCCC3	12.8%	79.4µM*	-6.2%	390.2%	-4.3%	-1.5%
CN(CC(=O)NC(C)(C)C)C(=O)c1ccsc1	3.4%	x	x	x	x	x
O=C(CCc1ccccc1)NNC(=O)c1ccc(Cl)cc1	4.0%	5.2%[57.1 µM]	3.8%	-0.2%	-7.6%	-3.5%
O=C(CSc1nnc(Cc2cc(=O)[nH]c(=O)[nH]2)n1-c1ccc(F)cc1)N1CCCCC1	70.5%	-16.9%[57.1 µM]	-9.5%	-1.4%	-4.3%[57.1 µM]	u
Cc1cc(NC(=O)COC(=O)c2oc3ccccc3c2C)no1	-0.3%	x	x	x	x	x
COc1ccc(CN2CCOc3ccc(CN4CCC(Oc5cccnc5)CC4)cc3C2)c(F)c1	12.5%	x	x	x	x	-0.9%
CC(Cc1ccccc1)=NNc1ccc([N+](=O)[O-])cc1[N+](=O)[O-]	-10.7%	4.3%	0.5%	x	2.5%	-4.4%
CCN(CC)C(=O)c1c(NC(=O)c2ccccc2)sc(C)c1C	163.5%[57.4 µM]	-9.7%	5.1%	-13.2%	-6.2%	-4.4%
Cc1ccc(NS(=O)(=O)c2ccc(C(=O)NNC(=O)c3ccccc3O)cc2)cc1	44.7µM*	-1.2%	-6.2%	x	-3.0%	0.6%
COc1ccc(-c2cc(C(=O)N3CCCC3)c3ccccc3n2)c(OC)c1	17.8µM*	x	x	x	x	x
COCC1CCN(Cc2c(C(=O)N3CCc4ccccc4C3)nc3ccc(Cl)cn23)C1 (centres undefined)	-3.5%	15.8µM*	1.6%	-5.2%	5.1%	2.5%
Cc1ccc(C(=O)NC2(O)C(=O)c3ccccc3C2=O)cc1C	20µM*	17.3%[57.1 µM]	12.9%	-4.1%	-2.7%	8.6%
CCCCc1cc(=O)oc2c(CN(CC)CC)c(O)c(Cl)cc12	u	u	2.0%	i	i	-4.5%
